Measurements published in PubChem BioAssay AID1159580 (chemical genetic matrix, 2015).
Among all 5,500 compounds or so, about 2,000 (36%) were called active. Not shown: some 18% with an inconclusive outcome. Rule as the data show it: active = normalized growth mostly below about 0.91 (no sharp cut-off); inconclusive = no clear call, values can overlap the other calls; inactive = mostly above about 0.92. Some of the results follow.

Test: chemical genetic growth profiling, strain panel (AID 1159580);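 also: tested at 20 µM; growth read once vehicle control cultures reached saturation at 30 °C; 1 = growth at the plate median or of vehicle wells; lower values mean less growth of the strain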
Settings: growth OD

Measured: normalized growth

C[C@H]1CC2C([C@@H](O)C[C@@]3(C)C2CC[C@]3(O)C(=O)CO)[C@@]2(C)C=CC(=O)C=C12 (some centres not stated)
inactive: S. cerevisiae deletion strains, locus YJR075W, strain HOC1, active compounds read low 1.01 | S. cerevisiae deletion strains, locus YKL009W, strain mrt4, active compounds read low 0.997 | S. cerevisiae deletion strains, locus YKL068W, active compounds read low 0.999 | S. cerevisiae deletion strains, locus YKL085W, strain MDH1 (second series), active compounds read low 1 | S. cerevisiae deletion strains, locus YKL085W, strain MDH1, active compounds read low 1 | S. cerevisiae deletion strains, locus YKL160W, strain elf1, active compounds read low 0.975 | S. cerevisiae deletion strains, locus YKL190W, strain CNB1, active compounds read low 0.995 | S. cerevisiae deletion strains, locus YKR001C, strain vps1, active compounds read low 1.02 | S. cerevisiae deletion strains, locus YKR026C, strain gcn3, active compounds read low 0.999 | S. cerevisiae deletion strains, locus YKR091W, strain srl3, active compounds read low 1.01 | S. cerevisiae deletion strains, locus YLL001W, strain dnm1, active compounds read low 0.96 | S. cerevisiae deletion strains, locus YLL026W, active compounds read low 0.982 | S. cerevisiae deletion strains, locus YLL041C, strain sdh2, active compounds read low 1.01 | S. cerevisiae deletion strains, locus YLR027C, strain aat2, active compounds read low 0.985 | S. cerevisiae deletion strains, locus YLR039C, strain RIC1, active compounds read low 0.982 | S. cerevisiae deletion strains, locus YLR058C, strain SHM2, active compounds read low 0.999 | S. cerevisiae deletion strains, locus YLR102C, strain apc9, active compounds read low 1.02 | S. cerevisiae deletion strains, locus YLR113W, strain HOG1, active compounds read low 1.03 | S. cerevisiae deletion strains, locus YLR221C, strain rsa3, active compounds read low 1.01 | S. cerevisiae deletion strains, locus YLR258W, strain gsy2, active compounds read low 1.01 | S. cerevisiae deletion strains, locus YLR262C, strain YPT6 (second series), active compounds read low 0.968 | S. cerevisiae deletion strains, locus YLR262C, strain YPT6, active compounds read low 0.996 | S. cerevisiae deletion strains, locus YLR268W, strain sec22, active compounds read low 1.07 | S. cerevisiae deletion strains, locus YLR320W, strain mms22, active compounds read low 0.989 | S. cerevisiae deletion strains, locus YLR330W, strain CHS5, active compounds read low 0.999 | S. cerevisiae deletion strains, locus YLR342W, strain FKS1 (second series), active compounds read low 1.01 | S. cerevisiae deletion strains, locus YLR342W, strain FKS1, active compounds read low 0.985 | S. cerevisiae deletion strains, locus YLR357W, strain rsc2, active compounds read low 0.996 | S. cerevisiae deletion strains, locus YLR370C, strain arc18, active compounds read low 0.992 | S. cerevisiae deletion strains, locus YLR371W, strain rom2, active compounds read low 1.01 | S. cerevisiae deletion strains, locus YLR384C, strain iki3, active compounds read low 0.996 | S. cerevisiae deletion strains, locus YLR418C, strain cdc73, active compounds read low 1.01 | S. cerevisiae deletion strains, locus YML016C, strain PPZ1, active compounds read low 1.01 | S. cerevisiae deletion strains, locus YML032C, strain rad52, active compounds read low 1.04 | S. cerevisiae deletion strains, locus YML120C, strain ndi1, active compounds read low 0.973 | S. cerevisiae deletion strains, locus YML124C, strain tub3, active compounds read low 1.01 | S. cerevisiae deletion strains, locus YMR058W, strain fet3, active compounds read low 0.994 | S. cerevisiae deletion strains, locus YMR078C, strain ctf18, active compounds read low 1.01 | S. cerevisiae deletion strains, locus YMR125W, strain sto1, active compounds read low 1.01 | S. cerevisiae deletion strains, locus YMR129W, active compounds read low 1 | S. cerevisiae deletion strains, locus YMR205C, strain PFK2, active compounds read low 0.993 | S. cerevisiae deletion strains, locus YMR223W, strain ubp8, active compounds read low 0.986 | S. cerevisiae deletion strains, locus YMR231W, strain pep5, active compounds read low 0.991 | S. cerevisiae deletion strains, locus YMR263W, strain SAP30, active compounds read low 1 | S. cerevisiae deletion strains, locus YMR307W, strain GAS1, active compounds read low 1 | S. cerevisiae deletion strains, locus YNL067W, strain RPL9B, active compounds read low 1.03 | S. cerevisiae deletion strains, locus YNL071W, strain lat1, active compounds read low 1 | S. cerevisiae deletion strains, locus YNL128W, strain TEP1, active compounds read low 0.982 | S. cerevisiae deletion strains, locus YNL153C, strain GIM3, active compounds read low 1.01 | S. cerevisiae deletion strains, locus YNL183C, strain NPR1, active compounds read low 0.994 | S. cerevisiae deletion strains, locus YNL209W, strain ssb2, active compounds read low 1.02 | S. cerevisiae deletion strains, locus YNL233W, strain BNI4, active compounds read low 1.01 | S. cerevisiae deletion strains, locus YNL248C, strain rpa49, active compounds read low 1.01 | S. cerevisiae deletion strains, locus YNL250W, strain rad50, active compounds read low 1.01 | S. cerevisiae deletion strains, locus YNL271C, strain bni1, active compounds read low 1.01 | S. cerevisiae deletion strains, locus YNL298W, strain CLA4, active compounds read low 1.01 | S. cerevisiae deletion strains, locus YNL307C, strain MCK1, active compounds read low 1.02 | S. cerevisiae deletion strains, locus YNL322C, strain KRE1 (second series), active compounds read low 1 | S. cerevisiae deletion strains, locus YNL322C, strain KRE1, active compounds read low 0.992 | S. cerevisiae deletion strains, locus YNR049C, strain mso1, active compounds read low 1 | S. cerevisiae deletion strains, locus YNR052C, strain pop2, active compounds read low 1.02 | S. cerevisiae deletion strains, locus YOL006C, strain TOP1, active compounds read low 1.04 | S. cerevisiae deletion strains, locus YOL012C, strain htz1 1.61 | S. cerevisiae deletion strains, locus YOL147C, strain pex11, active compounds read low 1.01 | S. cerevisiae deletion strains, locus YOR001W, strain rrp6, active compounds read low 0.966 | S. cerevisiae deletion strains, locus YOR061W, strain CKA2, active compounds read low 1 | S. cerevisiae deletion strains, locus YOR069W, strain VPS5, active compounds read low 1 | S. cerevisiae deletion strains, locus YOR070C, strain gyp1, active compounds read low 1 | S. cerevisiae deletion strains, locus YOR080W, strain dia2, active compounds read low 0.986 | S. cerevisiae deletion strains, locus YOR083W, strain WHI5, active compounds read low 0.959 | S. cerevisiae deletion strains, locus YOR106W, strain vam3, active compounds read low 0.987 | S. cerevisiae deletion strains, locus YOR136W, strain idh2, active compounds read low 1.01 | S. cerevisiae deletion strains, locus YOR144C, strain elg1, active compounds read low 1.01 | S. cerevisiae deletion strains, locus YOR184W, strain ser1, active compounds read low 1 | S. cerevisiae deletion strains, locus YOR231W, strain MKK1, active compounds read low 1.02 | S. cerevisiae deletion strains, locus YOR265W, strain rbl2, active compounds read low 0.995 | S. cerevisiae deletion strains, locus YOR270C, strain vph1, active compounds read low 1.02 | S. cerevisiae deletion strains, locus YOR290C, strain snf2, active compounds read low 1 | S. cerevisiae deletion strains, locus YOR316C, strain cot1, active compounds read low 1.01 | S. cerevisiae deletion strains, locus YPL051W, strain arl3, active compounds read low 0.988 | S. cerevisiae deletion strains, locus YPL055C, strain LGE1, active compounds read low 0.982 | S. cerevisiae deletion strains, locus YPL078C, strain atp4, active compounds read low 0.959 | S. cerevisiae deletion strains, locus YPL106C, strain sse1, active compounds read low 1.02 | S. cerevisiae deletion strains, locus YPL240C, strain hsp82, active compounds read low 1.01 | S. cerevisiae deletion strains, locus YPL241C, strain CIN2, active compounds read low 0.996 | S. cerevisiae deletion strains, locus YPL256C, strain CLN2, active compounds read low 1.1 | S. cerevisiae deletion strains, locus YPR119W, strain clb2, active compounds read low 1.01 | S. cerevisiae deletion strains, locus YPR141C, strain kar3, active compounds read low 1.01 | S. cerevisiae deletion strains, locus YPR163C, strain tif3, active compounds read low 1.02 | S. cerevisiae deletion strains, locus YPR167C, strain met16, active compounds read low 1.01 | S. cerevisiae deletion strains, strain wtn01, active compounds read low 1.03 | S. cerevisiae strains, strain wild type, active compounds read low 0.998
